RORg inh: inhibitors of mouse ROR gamma transcriptional activity | P51450 | Drosophila S2 Gal4-RORgamma UAS-luciferase reporter, 20 h | Potency, µM (doses to about 53.6 µM), inactives show top-dose activity change, negative = inhibition, usual class: inhibitors | hit rate 5.4% among 310,000; also: potency is read from the fitted curve at half-maximal effect; nearly all actives have a fitted effect of over 60% in size
Target sequence (P51450 whole entry, looked up, the tested form may be a part): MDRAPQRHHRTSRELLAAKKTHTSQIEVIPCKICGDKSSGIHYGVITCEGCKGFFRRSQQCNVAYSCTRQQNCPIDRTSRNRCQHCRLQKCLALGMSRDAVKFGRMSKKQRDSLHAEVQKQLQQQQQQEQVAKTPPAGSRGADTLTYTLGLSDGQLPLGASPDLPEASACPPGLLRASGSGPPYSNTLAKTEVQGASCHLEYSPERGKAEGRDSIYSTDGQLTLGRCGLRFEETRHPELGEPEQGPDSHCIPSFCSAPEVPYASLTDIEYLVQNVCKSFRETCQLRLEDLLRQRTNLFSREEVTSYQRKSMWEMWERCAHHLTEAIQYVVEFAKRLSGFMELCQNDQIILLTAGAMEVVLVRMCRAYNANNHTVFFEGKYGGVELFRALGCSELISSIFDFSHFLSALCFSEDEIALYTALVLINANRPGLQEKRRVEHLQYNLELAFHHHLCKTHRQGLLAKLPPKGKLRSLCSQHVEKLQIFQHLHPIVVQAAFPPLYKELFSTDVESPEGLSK
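A Gal4/UAS one-hybrid system in insect cells: metallothionein-promoter Gal4–ROR gamma fusion plus Photinus luciferase reporter. Copper sulfate 700 uM final, 20 hr ambient incubation, luminescent detection after 10 min with reagent.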
Gal4-VP16 FLuc: inhibits Gal4-VP16 luciferase reporter, ROR gamma counter-screen; AID 2546; Drosophila S2 Gal4-VP16 UAS-luciferase, luminescence, 20 h; hit rate 3.5% among 310,000; Potency, µM (series often up to 53.6 µM), for inactives: at the top dose activity, negative = inhibition, actives largely listed as inhibitors;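 also: Gal4-VP16 expression switched on by copper sulfate through the metallothionein promoter; potency is read from the fitted curve at half-maximal effect; nearly all actives have a fitted effect of over 50% in size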
IL1B secr inh: inhibitors of inflammasome signaling (IL-1 beta secretion) | hit rate 4.7% among 360,000 | activity change, % at 57.5 µM | AID 743279 | THP-1 LPS/ATP IL-1B secretion, AlphaLISA, 16 h; hits give low values; in the data active = activity change below about -50%; inconclusive = mostly about -30% to -49%
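Secreted IL-1B measured by AlphaLISA bead assay after 16 h compound exposure of THP-1 cells; compounds (final up to 57.5 uM) added 1 h before LPS (250 ng/mL) and ATP (1.25 mM) stimulation; lower signal means less secretion.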
DT40 TDP1 no CPT: qHTS for Inhibitors of human tyrosyl-DNA phosphodiesterase 1 (TDP1): qHTS in cells in absence of CPT. DT40 Tdp1-/- hTDP1 cells, no CPT, ATP luminescence, 48 h. Potency, µM (top dose mostly 46.2 µM), for the others: at the highest dose activity change, negative = growth inhibition, most hits filed as inhibitors. hit rate 15% among 420,000; also: potency is read from the fitted curve at half-maximal effect; nearly all actives have a fitted effect of over 55% in size
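Compound effects on proliferation are scored in DT40 Tdp1-/-;hTDP1 cells in the absence of CPT. ATP levels (CellTiter-Glo luminescence) are recorded after a ≥48 hr, 37 °C incubation.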
DT40 TDP1 CPT: DT40-hTDP1 cell growth loss with CPT; chicken DT40 Tdp1-/-;hTDP1 cells + 20 nM CPT, ATP luminescence, 48 h; AID 686979; hit rate 12% among 420,000; Potency, µM (doses to about 46.2 µM), for the others: at the top dose activity change, negative = growth inhibition, hits mostly inhibitors; also: potency is read from the fitted curve at half-maximal effect; nearly all actives have a fitted effect of over 55% in size
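Chicken DT40 Tdp1-/- cells complemented with human TDP1, 400 cells/well, exposed to compounds plus 20 nM camptothecin for at least 48 h at 37 C; viability read as ATP content by CellTiter-Glo luminescence.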
ELG1 repair inh: blocks ELG1-dependent DNA repair in HEK293T cells; HEK293T ELG1-luciferase reporter, luminescence, 16 h; DNA damage induced by 5-fluorouridine; Potency, µM (highest dose often 46.1 µM), for the others: at the top dose activity change, negative = inhibition, hits mostly inhibitors; hit rate 2.3% among 330,000; AID 504467; also: potency is read from the fitted curve at half-maximal effect; nearly all actives have a fitted effect of over 55% in size
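Cells (2,000 per well) received 5-fluorouridine plus test compound or DMSO and were incubated 16 hr at 37 °C, 5% CO2. Luciferase activity was read by luminescence 30 min after ONE-Glo addition; signal suppression marked inhibition of damage-induced ELG1 function.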
Active calls of the source: *; ? = inconclusive; · = no result given; [ ] = remark or other dose. An excerpt weighted towards active compounds, which were near 21% of everything screened. Unless noted, calls follow the shape of the dose curve; as a rule, active = well fitted curve in the direction sought with a large enough effect; inconclusive = small, poorly fitted or top-dose-only effect, or another doubt; inactive = no such curve, though single readings can be large; an effect the other way counts as inactive or inconclusive. % is scaled to controls: 0 for no effect and ±100 for the full control effect.

SMILES | RORg inh | Gal4-VP16 FLuc | IL1B secr inh | DT40 TDP1 no CPT | DT40 TDP1 CPT | ELG1 repair inh
O=C(Nc1ccc(F)c(Cl)c1)C1CCCN(c2ncnc3onc(-c4ccc(F)cc4)c23)C1 (stereo not drawn) | · | · | · | 15µM* | -80% | ·
O=C(CCC(=O)c1ccc(F)cc1)Nc1ccc(Cl)cc1 | · | · | · | -15% | 2% | ·
COc1ccc2cnoc(=O)c2c1OC | -7% | 2% | · | 7%[9.04 µM] | 17%[9.04 µM] | ·
COc1ccc2c(c1)c(=O)c(S(=O)(=O)c1ccc(F)cc1)cn2Cc1ccccc1Cl | · | · | · | 0.23µM* | 0.26µM* | ·
COc1ccc(N2CCN(CCCNC(=O)C3COc4ccc(OC)cc4C3)CC2)cc1 (stereo not drawn) | · | · | · | 21µM* | 15µM* | ·
CC(C)NC(=O)N1CC[C@@]2(CCCN(S(C)(=O)=O)C2)C1 | -24% | 0% | · | 4% | 7% | ·
Cc1ccc(C)c(NC(=O)CCN2C(=O)c3ccccc3C2=O)c1 | 3% | -4% | 0 | 19% | -2% | 5%
CCOC(=O)C=C1CCN(c2ncc(C(F)(F)F)cc2Cl)CC1 | -42% | 0% | -7 | -18% | -22% | 1%
O=C(C[n+]1cccc2cc(Cl)ccc21)c1cccc([N+](=O)[O-])c1 | · | · | · | ? | -5% | ·
CN(Cc1ccon1)C(=O)c1ccc2nc(Cc3cccc(Cl)c3)oc2c1 | 32% | -9% | 1 | ? | ? | 12%
COc1ccc(C(=O)COC(=O)C(Cc2c[nH]c3ccccc23)NC(=O)c2ccc(C(C)(C)C)cc2)cc1 (stereo not drawn) | · | · | · | 13µM* | 18µM* | ·
CN(C)c1ccc(-c2nn3c(C4CCCCC4)nnc3s2)cc1 | -17% | 2% | -16 | 23µM* | 16µM* | ?
COc1ccc2nc(N(CCN(C)C)C(=O)c3ccc4ccccc4c3)sc2c1 | 3% | 0% | -24 | -4% | 4% | 14%
COC(=O)C[C@@H]1CC[C@H](NC(=O)Nc2cccc(F)c2)[C@@H](CO)O1 | · | · | 6 | 6% | 4% | ·
CCc1noc2nc(C)n(CC(=O)O)c(=O)c12 | · | · | · | -1% | 10% | ·
Cn1c(SCC(=O)NC2(C#N)CCCCC2)nnc1-c1cccnc1 | -24% | 2% | 14 | -14% | -6% | 3%
CCOC(=O)C1=C(C)NC(C)=C(C(=O)OCCNC(=O)c2cccnc2)C1c1cccc([N+](=O)[O-])c1 (stereo not drawn) | ? | -21% | -59* | ? | 23µM* | ?
CC(=O)c1nn(-c2ccccc2)cc1C(=O)c1cccc(Br)c1 | -28% | ? | 6 | -19% | -28% | 0%
COC(=O)C(C(=O)OC)c1ccccc1NS(=O)(=O)c1c(C)cc(C)cc1C | · | · | 34 | 21µM* | 16µM* | ·
O/N=C1/CC/C(=N\O)c2nn(-c3ccccc3)nc21 | 12% | -5% | -65* | 9.2µM* | 15µM* | -7%
Cn1c(=O)[nH]c(=O)c2c1nc(Br)n2CCOc1ccccc1 | 8% | -3% | 25 | 16µM* | 10µM* | -30%
COc1ccc(C(=O)N/N=C/c2cc3ccccc3[nH]c2=O)cc1 | -28% | 2% | 5 | 7% | -19% | 7%
O=C(Nc1ccc(S(=O)(=O)NCC2CCCO2)cc1)c1ccc(Cl)cc1[N+](=O)[O-] (stereo not drawn) | 44% | ? | -25 | ? | 8.2µM* | ?
C1CCN2C[C@H]3C[C@H](CN4CCCCC34)C2C1 (stereo partly drawn) | -1% | 7% | · | ? | -8% | ·
COc1cc(CN2CCN(C(O)(c3ccccc3)c3ccccc3)CC2)cc(OC)c1OC | -36% | 6% | -69* | 15µM* | ? | -14%
CC(C)Oc1ccc(CNC(=S)N/N=C/c2cccnc2)cc1 | 4µM* | 13µM* | 9 | ? | ? | -17%

From PubChem BioAssay
